# From PubChem BioAssay AID624312 (National Center for Advancing Translational Sciences (NCATS), 2012)
# Records with an inconclusive call do not appear. A number with no mark means an inactive call. The source made the active and inactive calls. Calls come from the whole dose curve; as a rule, active = well fitted inhibition curve with a large enough effect; inconclusive = small, poorly fitted or top-dose-only effect; inactive = no such curve, though single readings can be large or run the other way.
# Target: Peptidyl-prolyl cis-trans isomerase NIMA-interacting 1 (Homo sapiens) (UniProt Q13526)
# Sequence (Q13526 whole entry, looked up): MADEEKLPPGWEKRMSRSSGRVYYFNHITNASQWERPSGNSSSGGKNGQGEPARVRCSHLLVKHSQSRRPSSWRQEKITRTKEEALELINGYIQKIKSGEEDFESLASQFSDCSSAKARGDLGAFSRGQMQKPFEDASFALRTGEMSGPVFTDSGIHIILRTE
# Test: qHTS Assay to Find Inhibitors of Pin1: Hit Validation using Tamra Binding
# Settings: Pin1 Tamra-peptide displacement, fluorescence polarization, 10 min; series mostly up to 57.5 µM; activity change, negative = inhibition: at the top concentration
# From the text: The unique chemical properties of Pro allow for the adoption of two completely distinct amide bond conformations (cis and trans). Peptidyl-prolyl cis/trans isomerases (PPIases) are evolutionary conserved enzymes that catalyze cis/trans isomerization of peptidyl-prolyl peptide bonds. Distinct from all other PPIases such as cyclophilins and FK506-binding proteins (FKBPs), Pin1 binds a subset of phos.Ser/Thr-Pro-containing proteins using its protein-targeting WW domain and isomerizes only specific phos.Ser/Thr-Pro bonds, which cannot be effectively catalyzed by other known PPIases. Pin1-catalyzed conformational regulation can control a spectrum of activities of many key regulators in diverse cellular processes such as cell growth, genotoxic and other stress responses, immune response, germ cell development, neuronal differentiation and survival. Pin1 has emerged as a novel molecular timer that modulates its multiple targets at various steps of a given cellular process to synergistically control the amplitude and duration of a cellular response or process. Importantly, Pin1 is tightly regulated by multiple levels and its deregulation has an important role in a growing number of pathological conditions, including cancer, Alzheimer's disease, aging, asthma and microbial infection, providing a potentially new therapeutic option. The goal of this screen is to find small-molecule inhibitors of Pin1 using a fluorescence polarization competition assay.In the primary screen, a HiFluor-488-labeled peptide binds to the active site of Pin1 and can be displaced by compounds. Compounds were screened as a concentration-titration series that ranged from 57 uM to 0.7 nM. To validate the hits using a different read-out, this Tamra binding assays was used against all the hits identified from the primary screen. NIH Molecular Libraries Probe Production Network [MLPCN] NIH Chemical Genomics Center [NCGC] MLPCN Grant: R03 DA031663 PI Name: Dr. Kun Ping Lu, Beth Israel Deaconess Medical Center
# Briefly, 2 uL of Pin1 (all columns but column 3, which just receives buffer and serves as negative control) are dispensed into Greiner black solid bottom 1536-well assay plates. Compounds are then transferred via Kalypsys pin tool equipped with 1536-pin array (10 nl slotted pins, V&P Scientific, San Diego, CA). Following addition of compound, 2 uL of Tamra-probe in buffer (all columns) is added to initiate the binding reaction. The plates are then incubated at room temperature for 10 minutes. Finally, plates are transferred to a ViewLux high-throughput CCD imager (PerkinElmer), wherein end-point measurements of fluorescence polarization are acquired. All reagents are diluted in an assay buffer consisting of 10 mM Hepes, 10 mM NaCl, 1 mM DTT, 1% glycerol and 0.01% Tween-20.
Compound,"activity change, negative = inhibition [%]",Potency
COc1ccc(S(=O)(=O)Nc2cc(Sc3ncn[nH]3)c(O)c3ccccc23)cc1,-5.86,–
CC(=O)Nc1ccc(Nc2c3c4c(cccc4n(C)c2=O)C(=O)c2ccccc2-3)cc1,-17.4,–
O=S(=O)(Nc1cc(Sc2ncn[nH]2)c(O)c2ccccc12)c1ccccc1,0.852,–
Nc1ccc2cccc(O)c2c1,–,26.9 µM (active)
Cc1ccc2nc(-c3ccc(N=Nc4cc(S(=O)(=O)O)c5ccccc5c4O)cc3)sc2c1S(=O)(=O)O,282,–
CCCCCC(=O)Nc1cc(S(=O)(=O)O)cc2cc(S(=O)(=O)O)cc(O)c12,–,2.39 µM (active)
COc1ccccc1Nc1ccc2c(O)cc(S(=O)(=O)O)cc2c1,–,7.57 µM (active)
O=S(=O)(O)c1cc(O)c2cc(Nc3ccccc3)ccc2c1,–,12 µM (active)
O=S(=O)(O)c1ccc(O)c2cc(Nc3ccccc3)ccc12,–,3.01 µM (active)
